PfHsp90 yeast 2: reduces growth (ATP signal) of yeast expressing P. falciparum Hsp90; S. cerevisiae expressing PfHsp90, BacTiter-Glo ATP, 48 h; yeast lacking PDR1 and PDR3 efflux regulators; hit rate 0.32% among 310,000; inhibition, % at 9.4 µM; AID 504621;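 active = every replicate shows inhibition above about 80%, whatever the replicate mean, limit read from the data; inconclusive = mean inhibition reaches the set limit but some replicate falls short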
tim10-1 inh: growth inhibitors of tim10-1 mutant yeast. AID 463190. inhibition, % at 20 µM. S. cerevisiae tim10-1 ts strain growth, BacTiter-Glo, 24 h. hit rate 2.2% among 330,000;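 active = inhibition of at least 40%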;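 note: mutant grown at 25 °C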
Calb FLC: affects C. albicans growth with fluconazole; C. albicans CaCi-2 (fluconazole-resistant clinical isolate) + fluconazole, Alamar Blue growth, 48 h; growth inhibition, % (concentration not given with the values); hit rate 0.57% among 300,000;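 active = growth inhibition above about 58% in most replicates, limit read from the data, passing the limit was not always enough; inconclusive = exactly half the replicates above a set limit; inactive = most replicates below a set limit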;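 note: all wells also contain fluconazole at 8 µg/ml as a sub-toxic cotreatment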
TIM10 inh: TIM10 yeast growth inhibition; inhibition, % at 10 µM; AID 463195; hit rate 1.4% among 330,000; S. cerevisiae TIM10 strain growth, BacTiter-Glo luminescence, 24 h;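 active = inhibition of 40% or more at the single tested concentration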;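 note: wild-type TIM10 isogenic control strain grown at permissive 25 °C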
SKKanGAS inh: blocks kanamycin growth of S. pyogenes SKKanGAS strain; BacTiter-Glo, 6 h; inhibition, % at 7.5 µM; hit rate 1.3% among 300,000; AID 1662;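 active = mean replicate score, as percent of positive control median, at least 50; inconclusive = mean below 50 but one replicate at or above 50; inactive = mean and every replicate below 50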;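 note: strain carries kanamycin resistance gene driven by streptokinase promoter and grows in 40 µg/ml kanamycin; loss of luminescence reflects streptokinase promoter inhibition or plain growth inhibition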
tim23-1 inh: inhibits growth of tim23-1 mutant yeast | S. cerevisiae tim23-1 growth, BacTiter-Glo luminescence, 24 h | hit rate 1.3% among 330,000 | inhibition, % at 20 µM;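 active = growth inhibition of the mutant yeast at or above 50%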;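 note: temperature-sensitive mutant grown at 25 °C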
tim10-1 confirm: confirmation of tim10-1 mutant yeast growth inhibitors. shares compounds with tim10-1 inh. hit rate 56% among 7,400. S. cerevisiae tim10-1 ts strain growth, BacTiter-Glo, 24 h. inhibition, % at 20 µM;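 active = inhibition of yeast growth at or above a set limit in either of two repeat tests at 20 µM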;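 note: tim10-1 mutant grown at permissive 25 °C to find synthetic lethal compounds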
tim10 confirm: confirmation of TIM10 yeast growth inhibitors | shares compounds with TIM10 inh | S. cerevisiae tim10 strain growth, BacTiter-Glo luminescence, 24 h | inhibition, % at 10 µM | hit rate 63% among 4,600;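 active = inhibition of yeast growth at or above a set limit in either of two replicates at 10 µM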; note: this counterscreen used the strain with wild-type TIM10
tim23-1 confirm: confirmation of tim23-1 mutant yeast growth inhibitors | shares compounds with tim23-1 inh | S. cerevisiae tim23-1 growth, BacTiter-Glo luminescence, 24 h | inhibition, % at 20 µM | hit rate 83% among 4,400;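 active = inhibition above about 39% in either of two replicate wells at 20 µM, limit read from the data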;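 note: temperature-sensitive tim23-1 mutant grown at 25 °C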
Numbers stand for hits. Hits are enriched below; roughly 4.7% of the tested compounds scored in any of these assays.

`COc1ccccc1N1CCN(CCCN=C2CC(=O)N(C)C(=O)N2C)CC1` gave PfHsp90 yeast 2 inactive, tim10-1 inh inactive, TIM10 inh inactive and tim23-1 inh inactive.
Screening Cc1ccc(N2CCN(C(=O)c3cc(-c4ccc(F)cc4)[nH]c3C)CC2C)cc1 (stereo not drawn) returned PfHsp90 yeast 2 inactive, tim10-1 inh 52.0, Calb FLC inactive, TIM10 inh inactive, SKKanGAS inh inactive, tim23-1 inh 73.8, tim10-1 confirm 50.7 and tim23-1 confirm 55.1.
Screening CCOc1ccc2nc(NC(=O)c3ccoc3C)sc2c1 returned PfHsp90 yeast 2 79, tim10-1 inh 75, Calb FLC inactive, TIM10 inh 68, SKKanGAS inh 91, tim23-1 inh 80, tim10-1 confirm 76, tim10 confirm 69 and tim23-1 confirm 85.
For Cc1cccc(C)c1NS(=O)(=O)c1ccc(-c2cnc(C3CC3)o2)cc1 the results were PfHsp90 yeast 2 inactive, tim10-1 inh 54, Calb FLC inactive, TIM10 inh inactive, SKKanGAS inh inactive, tim23-1 inh 71, tim10-1 confirm 32 and tim23-1 confirm 63.
Screening O=C(c1ccccc1)c1ccc2cc(O)ccc2c1 returned PfHsp90 yeast 2 inactive, tim10-1 inh 47.8, Calb FLC inactive, TIM10 inh inactive, SKKanGAS inh inactive, tim23-1 inh 59.2, tim10-1 confirm 34.7 and tim23-1 confirm 53.0.
Screening N/C(=N\OC(=O)Nc1ccccc1)c1ncc([N+](=O)[O-])s1 returned PfHsp90 yeast 2 inactive, tim10-1 inh 51, Calb FLC inactive, TIM10 inh 57, SKKanGAS inh inactive, tim23-1 inh 77, tim10-1 confirm 48, tim10 confirm 60 and tim23-1 confirm inactive.
Oc1c(I)cc(I)c2cccnc12 was read as PfHsp90 yeast 2 109, tim10-1 inh 71, TIM10 inh 53, SKKanGAS inh 92, tim23-1 inh 69, tim10-1 confirm 65, tim10 confirm 76 and tim23-1 confirm 56.
For Cn1c(-c2ccsc2)c(-c2cccs2)c2cc(-c3ccc4cc[nH]c4c3)ccc21 the results were PfHsp90 yeast 2 inactive, tim10-1 inh inactive, TIM10 inh inactive and tim23-1 inh inactive.
`Cc1ccc2nc(Cl)c(CN(C(=O)c3cnccn3)C3CCCCC3)cc2c1` gave PfHsp90 yeast 2 inactive, tim10-1 inh inactive, Calb FLC inactive, TIM10 inh 41, SKKanGAS inh inactive, tim23-1 inh inactive and tim10 confirm 28.
`COc1ccc(C(=O)c2c(C(F)(F)F)oc3c2C(=O)c2ccccc2C3=O)cc1` gave PfHsp90 yeast 2 inactive, tim10-1 inh 55, Calb FLC inactive, TIM10 inh 51, SKKanGAS inh 97, tim23-1 inh 79, tim10-1 confirm 52, tim10 confirm 76 and tim23-1 confirm 73.
`CC(Oc1ccc(Cl)cc1Cl)C(=O)NC1=NN(c2ccccc2)C(=O)C1` (stereo not drawn) gave tim10-1 inh 52, Calb FLC inactive, TIM10 inh inactive, SKKanGAS inh 94, tim23-1 inh 61, tim10-1 confirm 33 and tim23-1 confirm inactive.
Screening O=C1c2ccccc2C(=O)c2c(O)c(O)cc(O)c21 returned PfHsp90 yeast 2 inactive, tim10-1 inh 47, TIM10 inh inactive, tim23-1 inh 77, tim10-1 confirm inactive and tim23-1 confirm 70.
Screening O=S(=O)(c1ccccc1)N1CCC(=NO)CC1 returned PfHsp90 yeast 2 inactive, tim10-1 inh inactive, Calb FLC inactive, TIM10 inh inactive, SKKanGAS inh inactive and tim23-1 inh inactive.
O=C(/C=C/c1ccc2c(c1)OCCCO2)c1ccccc1O was read as PfHsp90 yeast 2 inactive, tim10-1 inh 53, Calb FLC inactive, TIM10 inh 60, SKKanGAS inh inactive, tim23-1 inh 50, tim10-1 confirm 46, tim10 confirm inactive and tim23-1 confirm inactive.
Screening Cc1ccc(/C=N/Nc2ccc(C(=O)O)cc2)o1 returned PfHsp90 yeast 2 inactive, tim10-1 inh inactive, Calb FLC inactive, TIM10 inh inactive, SKKanGAS inh inactive and tim23-1 inh inactive.
Screening O=C(NCCc1c[nH]c2ccccc12)c1ccc2c(c1)OCO2 returned PfHsp90 yeast 2 inactive, tim10-1 inh inactive, Calb FLC inactive, TIM10 inh inactive, SKKanGAS inh inactive and tim23-1 inh inactive.
Screening COc1cc(C(=O)NC(=S)Nc2cccc3nc(C)ccc23)cc(OC)c1OC returned PfHsp90 yeast 2 inactive, tim10-1 inh inactive, Calb FLC inconclusive, TIM10 inh inactive, SKKanGAS inh inactive and tim23-1 inh inactive.
For CCC1CSC(=Nc2ccc(C)cc2)N1C(=O)CN1C(=O)NC2(CCCC2)C1=O (stereo not drawn) the results were PfHsp90 yeast 2 inactive, tim10-1 inh inactive, Calb FLC inactive, TIM10 inh inactive, SKKanGAS inh inactive and tim23-1 inh inactive.
For CN(Cc1ccccc1)C(=O)c1ccc([N+](=O)[O-])o1 the results were PfHsp90 yeast 2 inactive, tim10-1 inh 68.0, Calb FLC inactive, TIM10 inh 75.3, SKKanGAS inh inactive, tim23-1 inh 50.4, tim10-1 confirm 69.1, tim10 confirm 72.2 and tim23-1 confirm 64.2.
CCOc1ccccc1N1CCN(C(=O)Nc2ccc(Cl)c(Cl)c2)CC1 was read as tim10-1 inh 48, Calb FLC inactive, TIM10 inh inactive, SKKanGAS inh inactive, tim23-1 inh 58, tim10-1 confirm 37 and tim23-1 confirm 50.
Screening CN(Cc1ccc(Cl)cc1)C(=O)c1ccccc1SCC(=O)N1CCCC1 returned PfHsp90 yeast 2 inactive, tim10-1 inh inactive, TIM10 inh inactive and tim23-1 inh inactive.
COC(=O)C1=C(C)N(c2ccc(Cl)c(Cl)c2)C(=O)C1 was read as PfHsp90 yeast 2 inactive, tim10-1 inh 46, Calb FLC inactive, TIM10 inh 43, SKKanGAS inh inactive, tim23-1 inh 59, tim10-1 confirm 47, tim10 confirm 39 and tim23-1 confirm 50.
For N#Cc1cccc(S(=O)(=O)NCC(=O)NCc2ccc3c(c2)OCO3)c1 the results were PfHsp90 yeast 2 inactive, tim10-1 inh inactive, TIM10 inh inactive and tim23-1 inh inactive.

Screening results deposited in PubChem by several laboratories.
